Inconclusive results are not listed. Active and inactive are the calls of the source. The call rests on the fitted dose curve; in most records, active means well fitted cell-killing curve with a large enough effect; inconclusive means small, poorly fitted or top-dose-only effect, or effect the other way; inactive means flat fitted curve, though single readings scatter.
system: JEG-3; test: Primary qHTS to identify gynecologic anti-cancer compounds using libraries of approved drugs and bioactive compounds (AID 1345084); conditions: Gynecologic cancer cell panel viability, ATPlite luminescence, 48 h; series mostly up to 57.5 µM; activity change, negative = cytotoxicity: at the top concentration; further: nearly all actives have a fitted effect of over 55% in size
Text: National Center for Advancing Translational Sciences [NCATS] Assay Overview: Chemotherapeutic drug responses vary from cancer to cancer and from patient to patient. These variations could be caused by a number of factors including patient genomic background, tumor mutations, tumor heterogeneity, and aspects of drug treatment. Chemotherapeutic drug resistance is also a common issue and can lead to ineffective treatment and patient death. Here we have profiled the cell killing effects of thousands of compounds to characterize the responses in three gynecological cancers, identify cancer-selective compounds, and understand the diversity of responses to these compounds from pan-cancer suppressors to single cell line selective compounds. In this assay, we screened a 7,914 compound drug library that included approved drug and bioactive compounds in six ovarian, three cervical, and […] placental cancer cell lines using the ATPlite assay for cell viability. […] The cervical cancer cell lines included HeLa, Ca Ski, and C-33 A. The placental cancer cell lines included JEG-3. HEK 293T cells were used as the control cell line to determine the selectivity index. ATPlite is a luminescence based assay reliant on the conversion of a luciferase substrate to light in the presence of ATP. As a cytotoxic compound will suppress growth and decrease the number of cells, the concentration of ATP will decrease, and less light signal will be detected in the well.
Assay Protocol Summary: 1,000 cells in 4 uL of media were dispensed into white, solid bottom 1536-well plates using a Multidrop Combi (Thermo Scientific). The Assay plates were incubated for 16 hours at 37 C with 5% CO2 in assay plates, followed by the addition of 23 nL of DMSO or drug dissolved in DMSO. Each compound was assayed in five concentrations (0.092, 0.46, 2.3, 11.5, and 57.5 uM), using the automated Wako 1536 Pin Tool workstation and incubated at 37 C with 5% CO2 48 hours. 4 uL of ATPlite, the ATP monitoring reagent, was then added to the each well of the assay plates using the Multidrop Combi reagent dispenser followed by incubation for 15 minutes at room temperature. The resulting luminescence was measured using the ViewLux plate reader.
On the % scale 0 is the no-effect control and ±100 the full control effect.

SMILES | activity change, negative = cytotoxicity | Potency
CNCC(O)c1ccc(O)cc1 (stereo not given) | 3.54% (inactive) | 
C=C1CC[C@@]2(O)[C@H]3Cc4ccc(O)c5c4[C@@]2(CCN3CC2CC2)[C@H]1O5 | 26.7% (inactive) | 
C[C@]12C/C(=C/O)C(=O)C[C@@H]1CC[C@@H]1[C@@H]2CC[C@@]2(C)[C@H]1CC[C@]2(C)O | 0.598% (inactive) | 
CC(C)=CCOc1c2occc2cc2ccc(=O)oc12 | 14.5% (inactive) | 
NCC1(CC(=O)O)CCCCC1 | -2.81% (inactive) | 
O=C(O)c1ccc2[nH]cc(CCCCN3CC=C(c4ccccc4)CC3)c2c1 | 3.24% (inactive) | 
CC(O)(CS(=O)(=O)c1ccc(F)cc1)C(=O)Nc1ccc(C#N)c(C(F)(F)F)c1 (stereo not given) | -18.6% (inactive) | 
CC(C)(C)NCC(O)c1cc(Cl)c(N)c(Cl)c1 (stereo not given) | 1.19% (inactive) | 
Cc1cccc(C)c1NC(=O)CN1CCCC1=O | 0.224% (inactive) | 
CNC(=O)c1ccc(N2C(=S)N(c3ccc(C#N)c(C(F)(F)F)c3)C(=O)C23CCC3)cc1F | 10.6% (inactive) | 
CCCC(C)(COC(N)=O)COC(=O)NC(C)C (stereo not given) | 2.19% (inactive) | 
Cc1ccc2c(c1)C1CN(C)CCC1N2 (stereo not given) | -0.307% [at 25.3 µM] (inactive) | 
Oc1cc(Cl)ccc1Oc1ccc(Cl)cc1Cl | 3.31% (inactive) | 
CC(C)=CC1C(C(=O)OCc2cccc(Oc3ccccc3)c2)C1(C)C (stereo not given) | -16.9% (inactive) | 
Cc1ccc(S(=O)(=O)N[C@@H](CCCCN)C(=O)CCl)cc1 | 0.791% (inactive) | 
O=C(O)C(=O)c1cn(Cc2ccccc2)c2ccc(-c3ccc(OC(F)(F)F)cc3)cc12 | -2.28% (inactive) | 
CC(CCc1ccccc1)NC(C)C(O)c1ccc(O)cc1 (stereo not given) | 15.6% (inactive) | 
CCOC(=O)C1(c2ccccc2)CCN(CCC(C#N)(c2ccccc2)c2ccccc2)CC1 | -5.85% (inactive) | 
CC(C)NCC(O)c1ccccc1Cl (stereo not given) | -6.08% (inactive) | 
Cc1cccc(C)c1NC1=NCCCS1 | 3.22% (inactive) | 

SMILES | activity change, negative = cytotoxicity | Potency
COc1ccccc1N1CCNCC1 | 3.21% (inactive) | 
C[C@]12CCC(=O)C(O)=C1CC[C@@H]1[C@@H]2CC[C@]2(C)C(=O)CC[C@@H]12 | 16.4% (inactive) | 
CCN(CC)CCOC(=O)C(O)(c1ccccc1)c1ccccc1 | 16.5% (inactive) | 
CCN(C(C)=O)c1cccc(-c2ccnc3c(C#N)cnn23)c1 | 12.8% (inactive) | 
NCC(O)c1ccc(O)cc1 (stereo not given) | 3.2% (inactive) | 
c1ccc2c(c1)OCC(C1=NCCN1)O2 (stereo not given) | -18.4% (inactive) | 
Clc1cccc(N2CCNCC2)c1 | 4.97% (inactive) | 
CCCC1CCCCN1 (stereo not given) | 4.78% (inactive) | 
CCN(CC)C(=O)N[C@@H]1C=C2c3cccc4[nH]cc(c34)C[C@@H]2N(C)C1 | 5.1% (inactive) | 
Nc1ccncc1 | 8.26% (inactive) | 
CO[C@]12CC[C@@]3(C[C@@H]1[C@](C)(O)C(C)(C)C)[C@@H]1Cc4ccc(O)c5c4[C@@]3(CCN1CC1CC1)[C@H]2O5 | -6.52% [at 116 µM] (inactive) | 
NP(N)(=O)NC(=O)c1ccc(F)cc1 | 0.278% (inactive) | 
C#CCOC(C(=O)OCCN(C)C)(c1ccccc1)c1ccccc1 | -4.19% (inactive) | 
CC(C)(N)Cc1ccc(Cl)cc1 | -8.02% (inactive) | 
CC(=O)[C@H]1CC[C@H]2[C@@H]3CC[C@H]4C[C@H](O)CC[C@]4(C)[C@H]3C(=O)C[C@]12C | -4.74% (inactive) | 
Cc1ncc(CNC(=O)N(CCCl)N=O)c(N)n1 | -8.17% (inactive) | 
N[C@@H]1C[C@H]1c1ccccc1 | -8.93% (inactive) | 
CN(C)[C@@H]1C(=O)C(C(N)=O)=C(O)[C@@]2(O)C(=O)C3=C(O)c4c(O)cccc4[C@@](C)(O)[C@H]3C[C@@H]12 | -15.8% (inactive) | 
Cn1c(CCCC(=O)O)nc2cc(N(CCCl)CCCl)ccc21 | -1.78% (inactive) | 
Oc1ccc(Cl)cc1Cc1ccccc1 |  | inactive

Reference: PubChem BioAssay (NCATS)
